ARNT TACC3 PPI: disruptors of human ARNT/TACC3 interaction; AlphaScreen His-ARNT PAS-B/GST-TACC3 binding, luminescence; TACC3 fragment carries E629A point mutation; inhibition, % at 9.99 µM; 390,000 compounds, 0.66% hits; Q9Y6A5; AID 623870;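 active means mean inhibition of replicates at least 50% and at least half of replicates each reaching 50%; inconclusive means half or more replicates reach 50% but mean below 50%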;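 further: 0% = complete ARNT plus TACC3 wells and 100% = ARNT alone without TACC3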
PDI turbidity: PDI (human) enzyme inhibition | P07237 | PDI insulin aggregation turbidity, A650, 90 min | inhibition, % at 10 µM | 350,000 compounds, 0.052% hits;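 active means mean inhibition across replicates of 30% or more, whatever share of single replicates reach that level; inconclusive means mean inhibition below 30% while every single replicate reaches 30%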
CendR NRP1 mod: alters CendR peptide binding to human NRP-1. FAM-RPARPAR peptide binding to NRP-1, fluorescence polarization. inhibition, % at 25 µM. 360,000 compounds, 0.85% hits. AID 602438;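 active means inhibition or corrected inhibition above about 18%, plus a signal ratio from 0.5 to 1.5, limit read from the data, passing the limit was not always enough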
ALR H2O2 inh: inhibitors of human sulfhydryl oxidase ALR | P55789 | purified ALR, DTT oxidation, H2O2 HRP-luminol luminescence | inhibition, % (test concentration not listed) | 290,000 compounds, 3.8% hits;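 active means mean replicate inhibition above about 79%, with every replicate also reaching it, limit read from the data; inconclusive means only one of the two criteria met; inactive means mean below limit and not every replicate reaching it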
Target sequence (P55789 whole entry, looked up): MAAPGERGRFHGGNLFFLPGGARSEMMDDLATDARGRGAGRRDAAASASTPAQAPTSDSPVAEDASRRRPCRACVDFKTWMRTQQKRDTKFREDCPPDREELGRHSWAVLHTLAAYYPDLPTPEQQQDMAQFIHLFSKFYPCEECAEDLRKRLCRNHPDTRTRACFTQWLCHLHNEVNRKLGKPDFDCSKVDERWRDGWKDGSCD
PglD DTNB: PglD (C. jejuni) enzyme inhibition; 360,000 compounds, 0.098% hits; inhibition, % at 12.5 µM; purified PglD enzyme, DTNB colorimetric CoA detection; in the data active means inhibition above about 16%, passing the limit was not always enough; inconclusive means no clear call, values can overlap the other calls
ERp5 inh: blocks human ERp5 reductase activity on insulin; AID 651711; Q15084; inhibition, % at 9.99 µM; 350,000 compounds, 0.05% hits; ERp5 insulin aggregation, absorbance 650 nm, 90 min;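 active means mean replicate inhibition above about 25%, with every replicate also reaching it, limit read from the data, passing the limit was not always enough; inconclusive means only one of those two criteria met; inactive means neither criterion met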
Target sequence (Q15084 whole entry, looked up): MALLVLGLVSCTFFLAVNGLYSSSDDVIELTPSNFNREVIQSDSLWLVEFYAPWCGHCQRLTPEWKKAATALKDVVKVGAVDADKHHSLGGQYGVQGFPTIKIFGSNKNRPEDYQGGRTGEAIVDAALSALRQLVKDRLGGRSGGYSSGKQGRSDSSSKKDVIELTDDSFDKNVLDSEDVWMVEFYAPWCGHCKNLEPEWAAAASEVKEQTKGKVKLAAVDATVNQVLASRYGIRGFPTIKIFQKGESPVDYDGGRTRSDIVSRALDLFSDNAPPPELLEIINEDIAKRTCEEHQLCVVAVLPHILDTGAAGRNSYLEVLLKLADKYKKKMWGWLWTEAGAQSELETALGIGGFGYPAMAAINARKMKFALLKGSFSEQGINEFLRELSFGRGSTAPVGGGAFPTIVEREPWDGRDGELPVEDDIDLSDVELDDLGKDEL
* marks the source's active call; other numbers are inactive results. Many of the other results were omitted from the sample, so hits are more common in it than they were.

Results for COc1ccc(C2=Nn3c(nnc3-c3ccccn3)SC2)cc1 ?
ARNT TACC3 PPI: 82*; PDI turbidity: 1; CendR NRP1 mod: -2; PglD DTNB: -2; ERp5 inh: 9

Results for C[C@H]1CN([C@@H](C)CO)C(=O)c2cc(-c3ccccc3F)cnc2O[C@@H]1CN(C)C(=O)CN(C)C ?
ARNT TACC3 PPI: -3; PglD DTNB: 1; ERp5 inh: -4

Results for CCOC(=O)[C@H]1O[C@@H]1C(=O)N[C@@H](CC(C)C)C(=O)NCCC(C)C ?
ARNT TACC3 PPI: -3; PDI turbidity: -4; CendR NRP1 mod: 6; ALR H2O2 inh: 86*; PglD DTNB: -6

Results for C=CCN(CC=C)C(=S)Nc1ccc2nsnc2c1 ?
ARNT TACC3 PPI: 40; PDI turbidity: 7; CendR NRP1 mod: 30*; ALR H2O2 inh: -34; PglD DTNB: -1; ERp5 inh: 2

What do the screens show for `O=C(c1ccccn1)N1CC[C@H]2[C@H](CO)Nc3ccc(C#Cc4ccccc4)cc3[C@H]21`?
ERp5 inh: -1

What do the screens show for `O=C(Nc1cccc(O)c1)c1cccc(S(=O)(=O)N2CCCC2)c1`?
ARNT TACC3 PPI: 9; PDI turbidity: 15; CendR NRP1 mod: -2; ALR H2O2 inh: 2; PglD DTNB: 4

Results for COc1ccc(OCC(=O)N/N=C/c2ccc(N(C)C)cc2)cc1 ?
ARNT TACC3 PPI: 0; PDI turbidity: -6; CendR NRP1 mod: -14; ALR H2O2 inh: 98*; PglD DTNB: -5; ERp5 inh: 0

What do the screens show for `CSc1nnc(-c2ccccc2N=Cc2c(C)[nH]n(-c3ccc4ccccc4c3)c2=O)c(=O)[nH]1`?
ARNT TACC3 PPI: 18; PDI turbidity: -6; CendR NRP1 mod: -44; ALR H2O2 inh: 7

Results for N#Cc1c(SCC(=O)Nc2ccc(Cl)cc2Cl)sc2c(O)cc(=O)[nH]c12 ?
ARNT TACC3 PPI: 12; PDI turbidity: -5; CendR NRP1 mod: -30; ALR H2O2 inh: 99*; PglD DTNB: -4; ERp5 inh: -1

Results for C[C@@H]1CCCCO[C@@H](CN(C)C(=O)Cc2ccccc2)[C@@H](C)CN([C@H](C)CO)C(=O)c2cc(NC(=O)Cc3ccccc3)ccc2O1 ?
ARNT TACC3 PPI: -8; PglD DTNB: 1; ERp5 inh: 5

How did COCCCn1c(CCC(=O)O)ccc1-c1cccs1 do in these assays?
ARNT TACC3 PPI: -1; PDI turbidity: -1; CendR NRP1 mod: -28; ALR H2O2 inh: 98*; PglD DTNB: 6

How did CCN(CC)C(=O)c1sc2nc(Cc3ccccc3)[nH]c(=O)c2c1C do in these assays?
ARNT TACC3 PPI: 0; PDI turbidity: -7; CendR NRP1 mod: -3; ALR H2O2 inh: -1; PglD DTNB: 1; ERp5 inh: 3

How did Cc1ccc(-c2cc(C(=O)Nc3ccc(S(=O)(=O)Nc4onc(C)c4C)cc3)c3ccccc3n2)cc1 do in these assays?
ARNT TACC3 PPI: 18; PDI turbidity: 3; CendR NRP1 mod: 3; ALR H2O2 inh: 98*; ERp5 inh: 1

How did O=C(NCCCN1CCOCC1)c1cc(-c2ccc(Br)cc2)on1 do in these assays?
ARNT TACC3 PPI: 3; PDI turbidity: -2; CendR NRP1 mod: -8; PglD DTNB: 2

What do the screens show for `COc1ccccc1OCC(=O)N1CCCC(Nc2ccc(F)c(F)c2)C1` (stereo unspecified)?
ARNT TACC3 PPI: -4; PDI turbidity: 4; CendR NRP1 mod: 12; ALR H2O2 inh: 41; PglD DTNB: 0; ERp5 inh: -2

Results for Oc1ccc(-c2[nH]ncc2-c2cnn(-c3ccccc3)c2)c(O)c1 ?
ARNT TACC3 PPI: -7; PDI turbidity: -6; CendR NRP1 mod: -4; ALR H2O2 inh: 98*; PglD DTNB: -1; ERp5 inh: -1

What do the screens show for `c1ccc2c(c1)ccc1ccccc12`?
ARNT TACC3 PPI: 2; CendR NRP1 mod: 3; PglD DTNB: 1; ERp5 inh: -5

Results for Cc1ccc(CNC(=O)CC(C)S(=O)(=O)c2ccc3c(c2)NC(=O)CO3)cc1 (stereo unspecified) ?
ARNT TACC3 PPI: -27; PDI turbidity: 3; CendR NRP1 mod: 12; ALR H2O2 inh: -2; PglD DTNB: 2; ERp5 inh: 3

Results for COCC(=O)Nc1ccc2c(c1)[C@H]1C[C@@H](CC(=O)NCc3cccc(F)c3)O[C@H](CO)[C@H]1O2 ?
ARNT TACC3 PPI: -15; PglD DTNB: -2; ERp5 inh: 3

Results for O=C(c1ccc2nccnc2c1)N1CCCC(Nc2ccc(F)c(F)c2)C1 (stereo unspecified) ?
ARNT TACC3 PPI: -3; PDI turbidity: 2; CendR NRP1 mod: 24; ALR H2O2 inh: 2; PglD DTNB: 3; ERp5 inh: -21

What do the screens show for `CCCCc1c(O)nc(SCC(=O)N2CCOCC2)n(-c2ccc(OC)cc2)c1=O`?
ARNT TACC3 PPI: 3; PDI turbidity: 9; CendR NRP1 mod: 13; ALR H2O2 inh: 9; PglD DTNB: 1; ERp5 inh: -3

How did C[C@H]1CCCCO[C@H](CN(C)C(=O)Nc2ccc(F)cc2)[C@@H](C)CN([C@@H](C)CO)C(=O)c2cc(NS(=O)(=O)c3cn(C)cn3)ccc2O1 do in these assays?
ARNT TACC3 PPI: 6; PglD DTNB: -3; ERp5 inh: 10

What do the screens show for `Cc1cc(C)c(NC(=O)CSc2nnc(CNC(=O)c3c(F)cccc3Cl)o2)c(C)c1`?
ARNT TACC3 PPI: 2; PDI turbidity: 1; CendR NRP1 mod: 4; ALR H2O2 inh: -23; PglD DTNB: -1; ERp5 inh: -2

How did O=S(=O)(Nc1ccc2c(c1)OCO2)c1ccc(F)c(F)c1 do in these assays?
ARNT TACC3 PPI: -8; PDI turbidity: 4; CendR NRP1 mod: 10; ALR H2O2 inh: 88*; PglD DTNB: 5; ERp5 inh: -24

Results for c1ccc2c(C3=NNC(=NC4CC4)SC3)c[nH]c2c1 ?
ARNT TACC3 PPI: 1; PDI turbidity: 10; CendR NRP1 mod: -43; ALR H2O2 inh: 99*; PglD DTNB: 14

Results for COC(=O)c1ccc2c(c1)C(C)(C)C(/C=C/c1ccc(O)cc1)=[N+]2C ?
ARNT TACC3 PPI: -2; PDI turbidity: 13; CendR NRP1 mod: -133; ALR H2O2 inh: 93*

Results for CCN(C(=O)CSc1nc2ccc([N+](=O)[O-])cc2s1)c1c(N)n(Cc2ccccc2)c(=O)[nH]c1=O ?
PDI turbidity: -3; CendR NRP1 mod: 2; PglD DTNB: 2; ERp5 inh: -2

What do the screens show for `CCCc1nc2c(C)cc(Br)cn2c1Cc1ccsc1`?
CendR NRP1 mod: 10; PglD DTNB: -3; ERp5 inh: -7

Results for COc1ccc(NC2CCCN(C(=O)CCn3cccn3)C2)cc1 (stereo unspecified) ?
ARNT TACC3 PPI: -6; PDI turbidity: 0; CendR NRP1 mod: 0; ALR H2O2 inh: 99*; PglD DTNB: 0; ERp5 inh: 4

What do the screens show for `O=C(CSc1nnc(CNC(=O)c2c(F)cccc2Cl)o1)Nc1ccc2c(c1)OCO2`?
ARNT TACC3 PPI: 1; PDI turbidity: 7; CendR NRP1 mod: -11; ALR H2O2 inh: 97*; PglD DTNB: 2; ERp5 inh: 1

Bioassay records: PubChem, several laboratories
